# The panel holds about 83,000 compounds, 20% with a hit somewhere; the sample as a whole holds those more often.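 48-hour exposure, single concentration, 96-well plates; percent growth endpoint where 0 means no net growth. Active: below 10.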 Activity calls are given as the source filed them.
# System: UO-31 renal
# Assay: NCI-60 one-dose screen, 48 h (100 = growth as untreated, 0 = no growth, -100 = all killed)
# Conditions: 10 µM unless noted
# Protocol: Growth inhibition of the UO-31 human tumor cell line is measured as a screen for anti-cancer activity. Cells are grown in 96 well plates and exposed to the test compound for 48 hours. Compounds are tested at a single concentration, which is 10^-5 M for most compounds. The reported endpoint is percent growth (GI% or GIPRCNT), where numbers from 0 - 100% represent growth inhibition, and numbers from -100% - 0 represent cell death. For example, a value of 40 represents 60% growth inhibition. A value of 0 means no net growth occurred over the course of the experiment. A value of -40 indicates 40% of cells at the beginning of the experiment died by the end of the experiment. A value of -100 means all cells are dead at the end of the experiment.
# NCI-60 Human Tumor Cell Lines Screen was performed using the standard one-dose NCI protocol, which is described in more detail at https://dtp.cancer.gov/discovery_development/nci-60/default.htm.
# Compounds with GIPRCNT values below 10 were considered active. Activity score was based on GIPRCNT using the following formula: […]
# Score is 0 for GIPRCNT values of 100 or above, 50 for GIPRCNT values of 0, and 100 for GIPRCNT values of -100.
row,SMILES,growth
1,CSc1nc(-c2cccs2)c2c(N)[nH]nc2n1,84.1% (inactive)
2,Nn1c(SCC(=O)Nc2ccc(Cl)cc2)nnc1-c1cc(F)c(Cl)cc1Cl,69.9% (inactive)
3,O=C1NC(SCc2ccc(F)cc2)=N/C1=C/c1cccc(OCc2ccc(Cl)cc2)c1,-38.2% (active)
4,N#Cc1c(-c2ccc(F)cc2)nc(N/N=C/c2c[nH]c3ccccc23)nc1N1CCOCC1,34.5% (inactive)
5,CC(=O)[C@@H]1CC[C@]2(C(=O)O)CC[C@]3(C)[C@H](CC[C@@H]4[C@@]5(C)Cc6c([nH]c7ccccc67)C(C)(C)[C@@H]5CC[C@]43C)[C@@H]12,48.6% (inactive)
6,O=c1[nH]c2ccccc2cc1-c1nc2ccc(Cl)cc2[nH]1,45.7% (inactive)
7,O=C1NN(c2ccccc2)C(c2ccc(Cl)cc2)N2CCC[C@H]12 (stereo not given in full),85.3% (inactive)
8,NS(=O)(=O)c1ccc(C2C3=C(CCCC3=O)OC3=C2C(=O)c2ccccc2C3=O)cc1 (stereo not given),-21.6% (active)
9,NS(=O)(=O)c1ccc(N2Cc3cc(Cl)ccc3OC3=C2C(=O)N(CC2CCCCC2)C3=O)cc1,-84% (active)
10,COc1cc(-c2nn(-c3ccc(Br)cc3)cc2CO)ccc1O,59.9% (inactive)
11,COc1cc(NC(=O)Nc2cnc(Nc3ccc(N4CCOCC4)cc3)nc2Oc2ccc(C(F)(F)F)cc2)cc(OC)c1,84.7% (inactive)
12,Nc1ccccc1NS(=O)(=O)c1ccc(Cl)cc1,83.9% (inactive)
13,COc1ccc(-c2nc(C#N)c(NCC(c3ccco3)N3CCCC3)o2)cc1 (stereo not given),51.5% (inactive)
14,Cc1cc(C)nc(NS(=O)(=O)c2ccc(Nc3ccc4c5c(n(CCCN(C)C)c(=O)c4c3)-c3ccccc3C5=O)cc2)n1,88.9% (inactive)
15,Cc1ccn2c3c(c(C(=O)O)c2c1)C(=O)c1ccccc1C3=O,63.7% (inactive)
16,O=c1[nH]c(-c2cccc(F)c2)cc2cc(F)ccc12,55.8% (inactive)
17,CCc1ccc(OCc2ccccc2C(=O)Nc2ccc3nc(C)cc(N)c3c2)cc1,-98.5% (active)
18,CCO/C=N/S(=O)(=O)c1cc2c(cc1Cl)NC=NS2(=O)=O,89.1% (inactive)
19,Cc1nn(-c2ccc(-c3ccc(OC(F)(F)F)cc3)cc2)c2nc(-c3ccccc3)nc(N)c12,82.4% (inactive)
20,CCOC(=O)c1c(C)nc2c(c1N)/C(=C/c1cccs1)C(=O)N2c1ccc(OC)cc1,16.5% (inactive)

row,SMILES,growth
1,COc1ccc(/C=C/C(=O)C(CC2CCC2)C(=O)/C=C/c2ccc(OC)c(OC)c2)cc1OC,-98.1% (active)
2,C=C(C)[C@@H]1CC[C@]2(C(=O)OCCCC[P+](c3ccccc3)(c3ccccc3)c3ccccc3)CC[C@]3(C)[C@H](CC[C@@H]4[C@@]5(C)CC[C@H](OC(=O)C(Cl)Cl)C(C)(C)[C@@H]5CC[C@]43C)[C@@H]12,-51% (active)
3,C=CCn1c(CN2CCN(c3cc4c(cc3F)c(=O)c(C(=O)O)cn4C3CC3)CC2)n[nH]c1=S,83.7% (inactive)
4,Cc1c(Cl)cccc1NC(=O)c1sc2nc3c(cc2c1N)CCCCCC3,55.4% (inactive)
5,COc1cc2c(cc1OC)C(Sc1ccc(Cl)cc1)c1c(nc(N)c(C#N)c1N)O2 (stereo not given),-36.3% (active)
6,CC(=O)c1cnc(-c2ccccc2)nc1CBr,44.7% (inactive)
7,Nc1ccc2c(c1)C(=O)C(=O)c1c-2nc2ccccn12,-40.8% (active)
8,c1ccc(-c2n(Cc3ccc4ccccc4n3)cc[n+]2Cc2ccc3ccccc3c2)cc1,54.6% (inactive)
9,O=C(/C(=C/c1ccc([N+](=O)[O-])cc1)SCc1ccccc1)c1ccc(Cl)cc1,59.5% (inactive)
10,CC(C)C1=C[C@@]23CC[C@H]4[C@](C)(COCCC#N)CCC[C@]4(C)[C@H]2C[C@@H]1[C@@H]1[C@H]3[C@@H](OCCC#N)CC[C@@H]1OCCC#N,24.8% (inactive)
11,CCOCCc1c(O)nc(SC)[nH]c1=O,83.9% (inactive)
12,CC(=O)Nc1c(C(=O)Nc2ccccc2)sc2nc3c(cc12)C(OC(C)=O)CCC3 (stereo not given),72.9% (inactive)
13,O=S(=O)(O)c1ccc(N=NSc2ccc3ccccc3c2)cc1,71% (inactive)
14,O=C(Nc1cccc(-c2cccc(F)c2)c1)C1CCN(Cc2cccc3cccnc23)CC1,35.8% (inactive)
15,COc1ccc2nc(-c3ccc(Cl)cc3)cc(C(=O)N3N=C(c4ccc(N)cc4)CC3c3ccccc3)c2c1 (stereo not given),45.5% (inactive)
16,O=C(O)CCNC1CCCCC1,83.4% (inactive)
17,COc1ccc(/C=C/C(=O)c2ccc(NC(=O)CSc3nnc(-c4ccc(OC)c(OC)c4)n3-c3ccccc3)cc2)cc1,-81.3% (active)
18,Nc1cc(N)nc(SCC(=O)O)n1,94.4% (inactive)
19,CCOC(=O)CC[C@H](NC(=O)c1ccc(NC)c2ccccc12)C(=O)OCC,93.8% (inactive)
20,N#Cc1ccc(N2Cc3cc(Cl)ccc3OC3=C2C(=O)N(Cc2ccccc2)C3=O)cc1,-90.5% (active)

# From PubChem BioAssay (NCI)
